# Experimental data as given in paper PMC7862700, “An all-to-all approach to the identification of sequence-specific readers for epigenetic DNA modifications on cytosine”.
# Assays:
# Experiment in all cases: DAPPL (digital affinity profiling via proximity ligation, sequencing); 10 mM Tris-HCl pH 7.5, 50 mM NaCl, 1 mM DTT, 4% glycerol, room temperature, 30 min; GST-TFs on glutathione beads, 16-mer random dsDNA library, 0.1% formaldehyde crosslink after washing; high values mean tight binding
# FEV = target: T1, FEV (Homo sapiens, UniProt Q99581 1-238); settings: protein: recombinant; tags: N-terminal GST; dsDNA, one strand shown
# T1 sequence: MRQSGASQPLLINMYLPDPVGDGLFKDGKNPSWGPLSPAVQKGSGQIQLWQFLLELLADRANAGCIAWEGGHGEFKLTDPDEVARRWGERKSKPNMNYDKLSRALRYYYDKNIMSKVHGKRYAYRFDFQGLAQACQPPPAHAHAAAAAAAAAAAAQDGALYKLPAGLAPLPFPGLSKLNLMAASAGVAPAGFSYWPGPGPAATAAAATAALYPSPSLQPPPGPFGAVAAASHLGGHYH
# How it was run: (§1)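 Human transcription factors carrying a GST fusion were produced in yeast, bound to glutathione beads, tagged with DNA barcodes and pooled together with a tag-only sample. Each pool was held with 200 nmole of a random double-stranded 16-mer DNA library in Tris/NaCl/DTT/glycerol buffer for 30 min at room temperature, then washed, crosslinked in 0.1% formaldehyde, proximity-ligated with BsaI/T4 ligase (1 h, 37 °C), PCR-amplified and sequenced on an Illumina NextSeq500. Binding signal is the read frequency of each hexamer for a given factor divided by its frequency in the tag-only sample.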
# ETV5 = ETV5 (Homo sapiens, UniProt P41161 1-510); settings: protein: recombinant; tags: N-terminal GST; dsDNA, one strand shown
# Chain of ETV5 (P41161 whole entry): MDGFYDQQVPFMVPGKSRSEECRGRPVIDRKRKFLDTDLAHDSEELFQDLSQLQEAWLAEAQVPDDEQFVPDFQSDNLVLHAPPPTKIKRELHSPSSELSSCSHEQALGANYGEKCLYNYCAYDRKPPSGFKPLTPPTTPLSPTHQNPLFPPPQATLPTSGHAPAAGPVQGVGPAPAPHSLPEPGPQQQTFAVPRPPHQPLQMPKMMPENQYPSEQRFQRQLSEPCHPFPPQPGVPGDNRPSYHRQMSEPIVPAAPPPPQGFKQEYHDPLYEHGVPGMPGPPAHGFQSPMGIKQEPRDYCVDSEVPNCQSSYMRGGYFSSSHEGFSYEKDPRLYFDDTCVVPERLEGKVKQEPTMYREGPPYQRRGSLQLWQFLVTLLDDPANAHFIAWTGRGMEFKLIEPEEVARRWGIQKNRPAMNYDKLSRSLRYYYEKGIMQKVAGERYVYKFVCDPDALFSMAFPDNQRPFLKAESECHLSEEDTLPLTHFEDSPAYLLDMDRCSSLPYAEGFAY
# How it was run: as §1
# HSF1 = HSF1 (Homo sapiens, UniProt Q00613 1-529); settings: protein: recombinant; tags: N-terminal GST; chain copies: 3; dsDNA, one strand shown
# Chain of HSF1 (Q00613 whole entry): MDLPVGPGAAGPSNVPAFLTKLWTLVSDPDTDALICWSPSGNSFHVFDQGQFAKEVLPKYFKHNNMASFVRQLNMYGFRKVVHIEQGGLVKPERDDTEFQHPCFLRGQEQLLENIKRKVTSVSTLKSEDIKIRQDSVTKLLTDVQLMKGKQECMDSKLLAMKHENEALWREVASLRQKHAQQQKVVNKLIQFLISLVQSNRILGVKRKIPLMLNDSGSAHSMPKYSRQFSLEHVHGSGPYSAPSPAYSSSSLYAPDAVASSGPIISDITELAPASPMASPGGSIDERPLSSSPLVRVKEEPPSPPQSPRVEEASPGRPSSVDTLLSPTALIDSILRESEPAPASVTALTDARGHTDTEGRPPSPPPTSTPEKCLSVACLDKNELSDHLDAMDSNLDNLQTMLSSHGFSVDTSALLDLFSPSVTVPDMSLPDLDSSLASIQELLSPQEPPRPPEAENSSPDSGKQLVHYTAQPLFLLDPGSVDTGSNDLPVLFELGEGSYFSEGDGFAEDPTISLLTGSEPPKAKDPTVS
# How it was run: as §1
# SPIC = target: T2, SPIC (Homo sapiens, UniProt Q8N5J4 1-248); settings: protein: recombinant; tags: N-terminal GST; dsDNA, one strand shown
# T2 sequence: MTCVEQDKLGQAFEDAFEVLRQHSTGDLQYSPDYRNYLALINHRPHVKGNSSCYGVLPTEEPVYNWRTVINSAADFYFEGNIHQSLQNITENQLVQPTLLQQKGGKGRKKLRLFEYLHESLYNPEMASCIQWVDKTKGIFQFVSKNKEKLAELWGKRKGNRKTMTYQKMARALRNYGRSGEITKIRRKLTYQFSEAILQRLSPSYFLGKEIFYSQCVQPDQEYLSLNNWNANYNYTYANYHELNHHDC
# How it was run: as §1
# ELF4 = ELF4 (Homo sapiens, UniProt Q99607 1-663); settings: protein: recombinant; tags: N-terminal GST; dsDNA, one strand shown
# Chain of ELF4 (Q99607 whole entry): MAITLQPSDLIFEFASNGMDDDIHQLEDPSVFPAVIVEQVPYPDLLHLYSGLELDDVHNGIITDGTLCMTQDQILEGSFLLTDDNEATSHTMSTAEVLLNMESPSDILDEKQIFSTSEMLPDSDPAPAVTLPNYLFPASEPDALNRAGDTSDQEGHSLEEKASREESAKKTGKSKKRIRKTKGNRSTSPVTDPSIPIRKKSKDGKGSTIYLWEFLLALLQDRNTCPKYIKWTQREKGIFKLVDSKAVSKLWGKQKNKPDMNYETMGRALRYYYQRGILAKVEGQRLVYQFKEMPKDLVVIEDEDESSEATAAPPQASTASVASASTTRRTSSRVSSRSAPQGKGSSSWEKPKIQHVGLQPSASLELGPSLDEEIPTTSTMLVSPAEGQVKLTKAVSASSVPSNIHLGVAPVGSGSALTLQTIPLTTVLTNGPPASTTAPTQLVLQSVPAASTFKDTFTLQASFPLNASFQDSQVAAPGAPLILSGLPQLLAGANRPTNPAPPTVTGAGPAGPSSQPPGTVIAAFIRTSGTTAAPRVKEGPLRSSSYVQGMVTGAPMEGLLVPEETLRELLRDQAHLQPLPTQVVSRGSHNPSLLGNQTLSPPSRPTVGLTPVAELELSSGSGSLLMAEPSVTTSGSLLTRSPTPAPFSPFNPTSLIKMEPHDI
# How it was run: as §1
# ELK4 = target: T3, ELK4 (Homo sapiens, UniProt P28324-2 1-405); settings: protein: recombinant; tags: N-terminal GST; dsDNA, one strand shown
# T3 sequence: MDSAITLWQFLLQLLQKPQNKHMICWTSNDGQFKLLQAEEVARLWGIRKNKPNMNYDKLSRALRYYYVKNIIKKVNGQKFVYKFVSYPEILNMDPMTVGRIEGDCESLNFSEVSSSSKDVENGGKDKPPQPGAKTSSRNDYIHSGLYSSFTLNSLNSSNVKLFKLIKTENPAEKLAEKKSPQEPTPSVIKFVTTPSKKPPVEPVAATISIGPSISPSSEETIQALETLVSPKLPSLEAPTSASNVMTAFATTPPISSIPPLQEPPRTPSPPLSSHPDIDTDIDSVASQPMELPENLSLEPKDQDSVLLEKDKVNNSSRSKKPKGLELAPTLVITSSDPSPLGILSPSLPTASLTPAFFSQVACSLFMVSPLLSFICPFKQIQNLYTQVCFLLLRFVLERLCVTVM
# How it was run: as §1
# ETV2 = target: T4, ETV2 (Homo sapiens, UniProt O00321 1-342); settings: protein: recombinant; tags: N-terminal GST; dsDNA, one strand shown
# T4 sequence: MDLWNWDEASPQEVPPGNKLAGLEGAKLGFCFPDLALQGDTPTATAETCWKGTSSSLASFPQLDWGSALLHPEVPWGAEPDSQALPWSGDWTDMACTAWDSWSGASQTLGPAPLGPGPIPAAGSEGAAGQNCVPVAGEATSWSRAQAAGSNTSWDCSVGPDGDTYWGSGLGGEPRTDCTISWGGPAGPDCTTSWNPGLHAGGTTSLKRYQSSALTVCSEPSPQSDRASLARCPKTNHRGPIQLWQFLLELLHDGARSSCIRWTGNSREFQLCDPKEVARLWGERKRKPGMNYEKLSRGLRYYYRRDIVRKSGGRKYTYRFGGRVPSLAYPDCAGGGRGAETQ
# How it was run: as §1
# ELF3 = target: T5, ELF3 (Homo sapiens, UniProt P78545 1-371); settings: protein: recombinant; tags: N-terminal GST; dsDNA, one strand shown
# T5 sequence: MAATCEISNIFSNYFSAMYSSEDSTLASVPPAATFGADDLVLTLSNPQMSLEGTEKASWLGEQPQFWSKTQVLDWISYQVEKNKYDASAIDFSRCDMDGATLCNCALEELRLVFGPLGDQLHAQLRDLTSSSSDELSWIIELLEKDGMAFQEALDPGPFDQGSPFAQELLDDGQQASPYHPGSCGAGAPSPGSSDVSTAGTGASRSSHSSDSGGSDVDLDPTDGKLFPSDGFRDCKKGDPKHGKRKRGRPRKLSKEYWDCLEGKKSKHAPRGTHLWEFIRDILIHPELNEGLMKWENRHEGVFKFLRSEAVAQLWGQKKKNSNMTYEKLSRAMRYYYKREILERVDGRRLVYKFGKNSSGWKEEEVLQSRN
# How it was run: as §1
# CRX = CRX (Homo sapiens, UniProt O43186 1-299); settings: protein: recombinant; tags: N-terminal GST; dsDNA, one strand shown
# Chain of CRX (O43186 whole entry): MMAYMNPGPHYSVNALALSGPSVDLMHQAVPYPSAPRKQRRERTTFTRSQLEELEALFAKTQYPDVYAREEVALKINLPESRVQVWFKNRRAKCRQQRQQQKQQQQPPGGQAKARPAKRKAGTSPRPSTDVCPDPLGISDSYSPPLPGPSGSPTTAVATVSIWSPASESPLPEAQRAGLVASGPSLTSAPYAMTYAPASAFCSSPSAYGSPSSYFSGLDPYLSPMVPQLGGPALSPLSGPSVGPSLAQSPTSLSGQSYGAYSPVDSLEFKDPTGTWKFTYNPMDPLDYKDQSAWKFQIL
# How it was run: as §1
# ETV1 = ETV1 (Homo sapiens, UniProt P50549 1-477); settings: protein: recombinant; tags: N-terminal GST; dsDNA, one strand shown
# Chain of ETV1 (P50549 whole entry): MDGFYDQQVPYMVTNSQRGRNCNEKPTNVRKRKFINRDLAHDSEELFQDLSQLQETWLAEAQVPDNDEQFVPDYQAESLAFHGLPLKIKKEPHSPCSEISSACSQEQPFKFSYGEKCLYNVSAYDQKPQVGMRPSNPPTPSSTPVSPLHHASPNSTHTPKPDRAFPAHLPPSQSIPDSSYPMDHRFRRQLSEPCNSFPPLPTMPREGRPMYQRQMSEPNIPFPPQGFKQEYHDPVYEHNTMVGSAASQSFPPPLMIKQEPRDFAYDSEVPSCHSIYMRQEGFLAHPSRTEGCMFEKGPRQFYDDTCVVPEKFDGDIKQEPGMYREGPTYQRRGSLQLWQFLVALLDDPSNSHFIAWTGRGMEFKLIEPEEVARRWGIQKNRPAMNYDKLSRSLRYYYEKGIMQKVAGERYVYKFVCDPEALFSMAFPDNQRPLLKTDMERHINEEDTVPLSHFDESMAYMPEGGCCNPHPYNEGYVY
# How it was run: as §1
# ERF = target: T6, ERF (Homo sapiens, UniProt P50548 1-548); settings: protein: recombinant; tags: N-terminal GST; dsDNA, one strand shown
# T6 sequence: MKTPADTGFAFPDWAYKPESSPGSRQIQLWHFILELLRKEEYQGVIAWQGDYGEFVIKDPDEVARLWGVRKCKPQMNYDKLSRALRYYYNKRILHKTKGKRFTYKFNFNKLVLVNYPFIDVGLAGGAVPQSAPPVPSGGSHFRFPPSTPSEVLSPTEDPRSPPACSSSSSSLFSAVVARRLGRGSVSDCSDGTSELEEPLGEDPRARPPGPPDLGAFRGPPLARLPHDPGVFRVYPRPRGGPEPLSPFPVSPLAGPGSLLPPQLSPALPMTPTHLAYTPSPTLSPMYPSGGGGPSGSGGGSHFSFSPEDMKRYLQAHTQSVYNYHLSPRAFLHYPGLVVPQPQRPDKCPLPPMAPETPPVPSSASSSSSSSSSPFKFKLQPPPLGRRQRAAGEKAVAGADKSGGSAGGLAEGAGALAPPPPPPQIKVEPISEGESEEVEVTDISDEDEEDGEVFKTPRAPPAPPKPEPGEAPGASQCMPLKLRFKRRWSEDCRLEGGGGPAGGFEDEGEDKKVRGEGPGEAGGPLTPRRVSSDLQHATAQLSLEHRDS
# How it was run: as §1
# ETV3L = target: T7, ETV3L (Homo sapiens, UniProt Q6ZN32 1-361); settings: protein: recombinant; tags: N-terminal GST; dsDNA, one strand shown
# T7 sequence: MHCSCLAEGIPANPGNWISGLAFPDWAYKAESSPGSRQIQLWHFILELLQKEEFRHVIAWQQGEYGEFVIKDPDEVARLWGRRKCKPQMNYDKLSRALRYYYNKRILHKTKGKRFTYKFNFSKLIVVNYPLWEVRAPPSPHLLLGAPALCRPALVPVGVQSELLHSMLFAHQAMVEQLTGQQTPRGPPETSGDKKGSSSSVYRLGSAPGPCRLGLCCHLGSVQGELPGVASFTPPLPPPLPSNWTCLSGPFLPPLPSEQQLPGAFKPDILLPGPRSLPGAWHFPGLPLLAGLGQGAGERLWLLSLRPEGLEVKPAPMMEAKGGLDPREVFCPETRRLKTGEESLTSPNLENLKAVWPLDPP
# How it was run: as §1
# ETS2 = target: T8, ETS2 (Homo sapiens, UniProt P15036 1-469); settings: protein: recombinant; tags: N-terminal GST; dsDNA, one strand shown
# T8 sequence: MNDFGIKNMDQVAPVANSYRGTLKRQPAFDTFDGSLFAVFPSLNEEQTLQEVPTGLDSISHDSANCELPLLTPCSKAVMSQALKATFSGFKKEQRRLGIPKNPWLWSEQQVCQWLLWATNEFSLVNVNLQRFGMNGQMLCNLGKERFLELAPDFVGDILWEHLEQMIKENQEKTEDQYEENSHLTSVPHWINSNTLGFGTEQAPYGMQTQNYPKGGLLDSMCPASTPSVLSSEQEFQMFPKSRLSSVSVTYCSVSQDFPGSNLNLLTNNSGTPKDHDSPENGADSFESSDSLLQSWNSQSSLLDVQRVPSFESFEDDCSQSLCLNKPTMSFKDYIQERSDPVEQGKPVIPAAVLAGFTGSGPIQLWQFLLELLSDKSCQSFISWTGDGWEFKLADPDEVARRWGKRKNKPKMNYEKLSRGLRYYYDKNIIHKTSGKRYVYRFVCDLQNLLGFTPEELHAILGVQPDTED
# How it was run: as §1
# SPDEF = target: T9, SPDEF (Homo sapiens, UniProt O95238 1-335); settings: protein: recombinant; tags: N-terminal GST; dsDNA, one strand shown
# T9 sequence: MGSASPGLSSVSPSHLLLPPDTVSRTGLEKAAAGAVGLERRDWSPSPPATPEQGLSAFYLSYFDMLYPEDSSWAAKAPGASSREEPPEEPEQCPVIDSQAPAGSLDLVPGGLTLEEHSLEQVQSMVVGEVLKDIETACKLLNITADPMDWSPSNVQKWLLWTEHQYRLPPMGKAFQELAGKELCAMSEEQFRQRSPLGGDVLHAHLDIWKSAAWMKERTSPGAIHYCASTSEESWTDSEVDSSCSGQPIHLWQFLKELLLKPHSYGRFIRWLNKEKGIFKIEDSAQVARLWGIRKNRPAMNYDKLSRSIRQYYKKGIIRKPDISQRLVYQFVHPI
# How it was run: as §1
# ETV7 = target: T10, ETV7 (Homo sapiens, UniProt Q9Y603 1-341); settings: protein: recombinant; tags: N-terminal GST; dsDNA, one strand shown
# T10 sequence: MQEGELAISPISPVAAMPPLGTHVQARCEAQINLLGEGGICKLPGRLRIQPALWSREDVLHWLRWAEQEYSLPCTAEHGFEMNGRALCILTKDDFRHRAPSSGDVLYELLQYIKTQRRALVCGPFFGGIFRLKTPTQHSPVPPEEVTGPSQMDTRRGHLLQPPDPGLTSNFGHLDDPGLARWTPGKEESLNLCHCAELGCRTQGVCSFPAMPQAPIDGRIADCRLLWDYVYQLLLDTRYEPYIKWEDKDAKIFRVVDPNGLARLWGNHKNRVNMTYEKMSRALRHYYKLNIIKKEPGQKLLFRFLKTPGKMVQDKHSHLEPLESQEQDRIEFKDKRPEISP
# How it was run: as §1
# ELF5 = target: T11, ELF5 (Homo sapiens, UniProt Q9UKW6-2 1-255); settings: protein: recombinant; tags: N-terminal GST; dsDNA, one strand shown
# T11 sequence: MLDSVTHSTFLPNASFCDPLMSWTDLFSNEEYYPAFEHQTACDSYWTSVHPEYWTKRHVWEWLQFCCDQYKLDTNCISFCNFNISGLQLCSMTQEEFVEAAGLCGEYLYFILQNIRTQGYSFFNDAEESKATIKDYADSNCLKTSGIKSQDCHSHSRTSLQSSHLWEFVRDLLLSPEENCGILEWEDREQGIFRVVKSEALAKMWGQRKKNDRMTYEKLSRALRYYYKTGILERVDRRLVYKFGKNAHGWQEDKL
# How it was run: as §1
# ETV3 = target: T12, ETV3 (Homo sapiens, UniProt P41162-2 1-143); settings: protein: recombinant; tags: N-terminal GST; dsDNA, one strand shown
# T12 sequence: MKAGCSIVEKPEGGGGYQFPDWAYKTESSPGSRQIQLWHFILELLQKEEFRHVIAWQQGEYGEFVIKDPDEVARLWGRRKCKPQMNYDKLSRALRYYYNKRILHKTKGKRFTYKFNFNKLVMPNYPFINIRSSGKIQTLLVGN
# How it was run: as §1
# ETV6 = ETV6 (Homo sapiens, UniProt P41212 1-452); settings: protein: recombinant; tags: N-terminal GST; dsDNA, one strand shown
# Chain of ETV6 (P41212 whole entry): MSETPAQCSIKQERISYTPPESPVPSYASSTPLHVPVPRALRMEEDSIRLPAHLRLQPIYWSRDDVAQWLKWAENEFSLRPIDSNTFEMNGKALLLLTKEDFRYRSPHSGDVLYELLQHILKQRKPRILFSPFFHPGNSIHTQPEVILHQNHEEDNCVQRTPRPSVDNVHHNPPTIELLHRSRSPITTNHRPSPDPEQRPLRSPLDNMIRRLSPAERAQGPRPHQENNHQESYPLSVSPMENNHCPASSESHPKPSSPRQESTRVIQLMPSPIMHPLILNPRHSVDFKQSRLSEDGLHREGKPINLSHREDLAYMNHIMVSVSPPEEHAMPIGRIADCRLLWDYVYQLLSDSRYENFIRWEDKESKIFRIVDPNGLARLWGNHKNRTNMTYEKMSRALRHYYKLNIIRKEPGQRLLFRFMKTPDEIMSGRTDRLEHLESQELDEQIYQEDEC
# How it was run: as §1
sequence,measurement,setting,value
GCTTTA,binding signal,FEV,"1.04 fold enrichment (6-mer frequency, TF over GST control)"
same,binding signal,ETV5,"1.06 fold enrichment (6-mer frequency, TF over GST control)"
same,binding signal,HSF1,"1.25 fold enrichment (6-mer frequency, TF over GST control)"
same,binding signal,SPIC,"1.13 fold enrichment (6-mer frequency, TF over GST control)"
same,binding signal,ELF4,"1.14 fold enrichment (6-mer frequency, TF over GST control)"
same,binding signal,ELK4,"1.2 fold enrichment (6-mer frequency, TF over GST control)"
same,binding signal,ETV2,"1.16 fold enrichment (6-mer frequency, TF over GST control)"
same,binding signal,ELF3,"1.13 fold enrichment (6-mer frequency, TF over GST control)"
same,binding signal,CRX,"1.81 fold enrichment (6-mer frequency, TF over GST control)"
same,binding signal,ETV1,"1.06 fold enrichment (6-mer frequency, TF over GST control)"
same,binding signal,ERF,"1.25 fold enrichment (6-mer frequency, TF over GST control)"
same,binding signal,ETV3L,"1.15 fold enrichment (6-mer frequency, TF over GST control)"
same,binding signal,ETS2,"1.2 fold enrichment (6-mer frequency, TF over GST control)"
same,binding signal,SPDEF,"1.06 fold enrichment (6-mer frequency, TF over GST control)"
same,binding signal,ETV7,"1.19 fold enrichment (6-mer frequency, TF over GST control)"
same,binding signal,ELF5,"1.08 fold enrichment (6-mer frequency, TF over GST control)"
same,binding signal,ETV3,"1.13 fold enrichment (6-mer frequency, TF over GST control)"
same,binding signal,ETV6,"1.1 fold enrichment (6-mer frequency, TF over GST control)"
